Source: PubChem BioAssay (NCATS)
Inconclusive results are not listed. The source made the active and inactive calls. The call rests on the fitted dose curve; in most records, active means well fitted inhibition curve with a large enough effect; inconclusive means small, poorly fitted or top-dose-only effect; inactive means flat fitted curve, though single readings scatter. Where a SMILES comes first, the peptide text is derived from it. [ ]: non-standard residue; d: D form. The star is where a group is joined. AFC = O=c1cc(C(F)(F)F)c2ccc(N*)cc2o1

Target: Calcium and integrin-binding protein 1 (Homo sapiens) (UniProt Q99828)
Sequence (Q99828 whole entry, looked up): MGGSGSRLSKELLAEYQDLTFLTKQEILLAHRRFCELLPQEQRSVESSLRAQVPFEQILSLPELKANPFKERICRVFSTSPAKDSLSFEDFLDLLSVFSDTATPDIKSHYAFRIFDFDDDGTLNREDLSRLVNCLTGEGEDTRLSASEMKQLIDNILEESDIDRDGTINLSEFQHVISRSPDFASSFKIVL
Experiment: Primary qHTS for Identification of Calcium Integrin Binding Protein 1 (CIB1) Competitor (AID 1508620);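 further: GST tagged CIB1 binding a fluorescein labelled alphaIIb integrin peptide tracer; top concentration of the series differs between compounds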
Settings: CIB1-GST / FITC-alphaIIb peptide fluorescence polarization; series mostly up to 57.7 µM; activity change, negative = inhibition: at the top concentration
Method in brief: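 Fluorescence polarization competition: CIB1-GST (1 uM final) preincubated with compound 15 min at room temperature, then FITC-labeled alphaIIb peptide (100 nM final) added for another 15 min. Polarization read at Ex 480/Em 540.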
On the % scale 0 is the no-effect control and ±100 the full control effect.

Compound	activity change, negative = inhibition	Potency
Clc1ccc(CN[C@H]2CCN(c3ncc(Br)cn3)C2)c(Cl)c1	-5.37% [at 114 µM] (inactive)	–
CC(C)C1=CC2=CCC3[C@](C)(CCC[C@@]3(C)C(=O)O)C2CC1=O (some centres undefined)	0.262% (inactive)	–
C[C@@H]1O[C@@H](O[C@H]2[C@H](OC(=O)C34CCC5(C)C(=CCC6C7(C)CC(O)C(O[C@@H]8O[C@H](C(=O)O)[C@@H](O)[C@H](O)[C@H]8O)C(C)(C(=O)O)C7CCC65C)C3CC(C)(C)CC4O)O[C@H](C)[C@@H](O)[C@@H]2O)[C@H](O)[C@@H](O[C@@H]2OC[C@](O)(CO)[C@H]2O[C@@H]2O[C@H](CO)[C@@H](O)[C@H](O)[C@H]2O)[C@H]1O (some centres undefined)	-1.08% [at 12.4 µM] (inactive)	–
CC1CCC2C(C(=O)O)=CC3CC(C)(C)CC132 (centres undefined)	-6.95% [at 114 µM] (inactive)	–
CC(=O)OC[C@@]12[C@H](O)C[C@@H](C)[C@]3(C[C@@H](c4ccoc4)OC3=O)[C@H]1C[C@H](O)C[C@]21CO1	5.77% (inactive)	–
CC1(C)O[C@@]2(C)CC[C@@H]1C[C@@H]2OC1OC(CO)C(O)C(O)C1O (some centres undefined)	-1.66% (inactive)	–
CC(C)C1=CCC(C)(O)C(OC2OC(CO)C(O)C(O)C2O)C1 (centres undefined)	-10.2% (inactive)	–
CC[C@H]1OC(=O)[C@H](C)[C@@H](OC2C[C@@](C)(OC)[C@@H](O)[C@H](C)O2)[C@H](C)[C@@H](OC2O[C@H](C)C[C@H](NC)[C@H]2O)[C@](C)(O)C[C@@H](C)CN(C)[C@H](C)[C@@H](O)[C@]1(C)O (some centres undefined)	1.68% [at 114 µM] (inactive)	–
C=C1CC[C@@H]2[C@](C)(CC[C@H](O)[C@@]2(C)CCC=C(C)C)[C@@H]1Cc1c[nH]c2ccccc12	3.84% (inactive)	–
CCn1c2ccccc2c2cc(CNC)ccc21	–	inactive
CC1CCC2(C(=O)OC3OC(CO)C(O)C(O)C3O)CCC3(C)C(=CCC4C5(C)CC(O)C(O)C(C)(C(=O)O)C5CCC43C)C2C1(C)O (centres undefined)	4.06% [at 30.2 µM] (inactive)	–
C=C1CCC[C@]2(C)C[C@]3(O)OC(=O)C(C)=C3C[C@@H]12	0.295% [at 114 µM] (inactive)	–
CCC(C)(O)C(O)C(=O)OCc1ccc(O[C@@H]2O[C@H](CO)[C@@H](O)[C@H](O)[C@H]2O)cc1 (some centres undefined)	3.7% (inactive)	–
CC1(C)C(O)CCC2(C)C1C(O)C=C1COC(=O)C12O (centres undefined)	3.73% [at 114 µM] (inactive)	–
CC1(O)CCC2C(C(=O)O)=COC(OC3OC(CO)C(O)C(O)C3OC(=O)/C=C/c3ccc(O)cc3)C21 (centres undefined)	-3.85% (inactive)	–
O=C(/C=C/c1ccc(O)cc1)O[C@H]1[C@@H]2C=CO[C@@H](O[C@@H]3O[C@H](CO)[C@@H](O)[C@H](O)[C@H]3O)[C@@H]2[C@@]2(CO)O[C@@H]12	0.028% (inactive)	–
Nc1ncnc2c1ncn2[C@H]1CCCO1	2.7% [at 114 µM] (inactive)	–
COC(=O)C1=CO[C@@H](O[C@@H]2O[C@H](CO[C@@H]3O[C@H](COC(=O)/C=C/c4ccc(O)cc4)[C@@H](O)[C@H](O)[C@H]3O)[C@@H](O)[C@H](O)[C@H]2O)[C@@H]2C(CO)=CC[C@H]12	1.47% [at 30.2 µM] (inactive)	–
CCC(C)/C=C(C)/C=C/C1=CC2=C(Cl)C(=O)C(C)(OC(C)=O)C(=O)C2=CN1CCCC(=O)O (centres undefined)	-8.58% (inactive)	–
COC1CC(=O)CCC(C)OC(=O)CC1O (centres undefined)	-3% [at 114 µM] (inactive)	–

Compound	activity change, negative = inhibition	Potency
c1ccc(C(OC2CCN(CCCc3nn[nH]n3)CC2)c2ccccc2)cc1	-6.05% [at 114 µM] (inactive)	–
C/C=C/C1=CC2=CC(=O)C(C)(O)C(OC(=O)c3c(C)cc(O)cc3O)C2CO1 (centres undefined)	-12.3% (inactive)	–
CN1C(=O)N[C@@H](Cc2c[nH]c3c(Cl)cccc23)C1=O	1.98% [at 114 µM] (inactive)	–
C[C@@H]1O[C@@H](O[C@H]2[C@H](O[C@H]3[C@H](O[C@H]4CC[C@@]5(C=O)C(CC[C@]6(C)C5CC=C5C7CC(C)(C)C[C@@H](O)[C@]7(C)CC[C@]56C)C4(C)C)O[C@H](C(=O)O)[C@@H](O)[C@@H]3O)OC[C@@H](O)[C@@H]2O)[C@H](O)[C@H](O)[C@H]1O (some centres undefined)	-3.09% [at 30.2 µM] (inactive)	–
O=C(O[C@H]1[C@@H]2C[C@@H]3OC[C@@](O)([C@H]2[C@H](O[C@@H]2O[C@H](CO)[C@@H](O)[C@H](O)[C@H]2O)O3)[C@@H]1O)c1ccccc1	-2.11% (inactive)	–
C[C@@H]1CC[C@]2(C(=O)O[C@@H]3O[C@H](CO)[C@@H](O)[C@H](O)[C@H]3O)CC[C@]3(C)C(=CCC4[C@@]5(C)C[C@@H](O)[C@H](O)C(C)(C)C5CC[C@]43C)C2[C@]1(C)O (some centres undefined)	0.644% [at 30.2 µM] (inactive)	–
CCOC(=O)N1CCC(NCCNC(=O)c2ccccc2C)CC1	3.6% [at 114 µM] (inactive)	–
C=CC1C(O[C@@H]2O[C@H](CO)[C@@H](O)[C@H](O)[C@H]2O)OC=C(C(=O)OC)C1CC(=O)O (some centres undefined)	-2.29% (inactive)	–
CC(=O)N[C@@H](CC(C)C)C(=O)N[C@@H](CCC(=O)O)C(=O)N[C@@H](CCC(=O)O)C(=O)N[C@@H](CC(=O)O)C(=O)Nc1ccc2c(C(F)(F)F)cc(=O)oc2c1 (Ac-LEED-{AFC})	-13% [at 114 µM] (inactive)	–
CC(=O)N[C@H](Cc1ccc(O)cc1)C(=O)N[C@H](CCCN=C(N)N)C(=O)N[C@H](Cc1ccccc1)C(N)=O (Ac-[dY]-[dR]-[dF]-NH2)	1.93% [at 114 µM] (inactive)	–
COc1cc(NC(=O)c2ccccn2)ccc1Cl	-5.31% [at 114 µM] (inactive)	–
C=CC1(C)CC2=CCC3C(C)(C(=O)O)CCCC3(C)C2CC1OC(C)=O (centres undefined)	-0.802% (inactive)	–
Cc1[nH]cnc1C1CCN(c2nc3cccc4c3n2CCC4=O)CC1	0.388% [at 114 µM] (inactive)	–
COc1cc(/C=C/C(=O)OC[C@H]2O[C@H](O[C@]3(CO)O[C@H](CO)[C@@H](O)[C@@H]3O)[C@H](O)[C@@H](O)[C@@H]2O)cc(OC)c1O	-0.413% (inactive)	–
c1ccc(Nc2nc3c(s2)CCCc2[nH]ncc2-3)nc1	-7.68% [at 114 µM] (inactive)	–
C#Cc1cnc2[nH]c(=O)n(C(CC)CC)c2n1	1.47% [at 114 µM] (inactive)	–
C[C@@H]1CC[C@]2(C(=O)O)CC[C@]3(C)C(=CCC4[C@]5(C)C(CC[C@]43C)C(C)(C)[C@@H](O)[C@H](O)[C@@H]5O)C2[C@]1(C)O (some centres undefined)	-2.24% (inactive)	–
C/C=C(\C)C(=O)O[C@@H](C)[C@H]1CC[C@]2(O)C3CCC4C[C@@H](OC5CC(OC)C(OC6CC(OC)C(OC7CC(OC)C(OC8OC(C)C(OC9OC(CO)C(O)C(O)C9O)C(OC)C8O)C(C)O7)C(C)O6)C(C)O5)CC[C@]4(C)C3[C@H](O)[C@@H](O)[C@]12C (some centres undefined)	-0.005% [at 12.4 µM] (inactive)	–
CC(=O)[C@@H]1CC[C@]2(C(=O)O)CC[C@]3(C)C(CCC4[C@@]5(C)CC[C@H](O)C(C)(C)C5CC[C@]43C)C12 (some centres undefined)	1.69% (inactive)	–
